{"source": "PubChem BioAssay AID488969", "about": "(Vanderbilt High Throughput Screening Facility, 2010)", "note": "The full ranking holds about 110,000 compounds; the median of “z-score” is about -0.1, and the highest 2% start at about 2. The sample holds the highest values, similar compounds and a random draw of the others, so the mix is not that of the screen. The source made the active and inactive calls.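 How the source made its calls: active means z-score in the third read window above 3 or below -3; inactive means the rest.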", "data": [{"target": "Metabotropic glutamate receptor 8 (Rattus norvegicus) (UniProt P70579)", "sequence (P70579 whole entry, looked up)": "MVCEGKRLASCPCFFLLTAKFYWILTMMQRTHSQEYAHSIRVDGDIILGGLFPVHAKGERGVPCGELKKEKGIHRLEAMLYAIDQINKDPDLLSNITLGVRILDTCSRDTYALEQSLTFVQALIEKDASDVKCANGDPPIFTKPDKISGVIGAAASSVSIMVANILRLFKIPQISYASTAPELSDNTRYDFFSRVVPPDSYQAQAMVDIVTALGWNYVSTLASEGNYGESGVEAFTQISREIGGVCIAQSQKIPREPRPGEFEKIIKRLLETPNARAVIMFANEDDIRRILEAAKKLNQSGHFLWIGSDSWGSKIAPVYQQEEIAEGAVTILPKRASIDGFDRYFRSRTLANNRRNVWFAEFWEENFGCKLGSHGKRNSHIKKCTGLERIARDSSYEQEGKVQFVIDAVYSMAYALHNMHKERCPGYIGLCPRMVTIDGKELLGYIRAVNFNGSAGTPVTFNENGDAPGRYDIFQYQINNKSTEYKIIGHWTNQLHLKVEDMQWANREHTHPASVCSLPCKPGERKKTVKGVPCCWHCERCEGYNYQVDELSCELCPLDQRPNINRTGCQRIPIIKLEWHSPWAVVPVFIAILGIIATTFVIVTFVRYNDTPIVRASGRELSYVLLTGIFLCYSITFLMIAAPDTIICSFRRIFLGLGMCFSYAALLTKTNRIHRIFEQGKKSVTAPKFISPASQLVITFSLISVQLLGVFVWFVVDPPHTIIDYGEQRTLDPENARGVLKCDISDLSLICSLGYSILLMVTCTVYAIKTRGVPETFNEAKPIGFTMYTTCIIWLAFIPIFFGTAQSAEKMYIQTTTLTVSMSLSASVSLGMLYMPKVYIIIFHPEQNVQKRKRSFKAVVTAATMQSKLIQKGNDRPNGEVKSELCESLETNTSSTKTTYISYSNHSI", "assay": "mGluR8 Gi/Go-coupled signaling modulation – cell-based, rat, thallium flux, HTS, primary screen (AID 488969)", "settings": "HEK293 rat mGluR8, GIRK (G protein-gated inwardly rectifying potassium channel) thallium flux, FluoZin2; at 10 µM; stronger effect = higher value; submaximal glutamate (EC20) added with thallium", "values": [{"compound": "CC1(C)CC(=O)c2c(nn(-c3ccccc3)c2N)C1", "z-score": -0.372}, {"compound": "COC(=O)C1(S(=O)(=O)c2cc(Br)cc3c2N(C(C)=O)CC3)CC1", "z-score": -0.117}, {"compound": "Cn1ncc(Cl)c1C(=O)Nc1ccncc1", "z-score": 0.243}, {"compound": "Cc1ccc(NC(=O)CSc2nnc(-c3ccncc3)n2C)cc1C", "z-score": -0.215}, {"compound": "CCOC(=O)N1CCN(c2cc3nccnc3cc2F)CC1", "z-score": -0.142}, {"compound": "O=C(N/N=C/c1ccccc1Cl)c1cccc(F)c1", "z-score": -0.342}, {"compound": "Clc1ccc(-c2nnc3c4ccccc4nc(N4CCOCC4)n23)cc1Cl", "z-score": -0.168}, {"compound": "COc1cc(CC(=O)Nc2ccc3nc(C)sc3c2)cc(OC)c1OC", "z-score": -0.158}, {"compound": "CC(C)/C=N/NC(=O)c1ccc(Cl)cc1", "z-score": -0.254}, {"compound": "C=C(C)C1CC=C(C)/C(=N/NC(=O)CNc2ccc(OCC)cc2)C1", "note": "(stereo not given)", "z-score": 1.99}, {"compound": "Cc1cc([N+](=O)[O-])ccc1NC(=S)NC(=O)Cc1ccccc1", "z-score": "6.82 (active)"}, {"compound": "Cc1ccc2c(c1)c(N=NC(N)=S)c(O)n2Cc1ccccc1", "z-score": 2.88}, {"compound": "O=C(c1cc2ccccc2c(=O)o1)N1CCCC1", "z-score": 0.79}, {"compound": "COC(=O)c1sccc1NC(=O)COc1ccccc1Cl", "z-score": -0.212}, {"compound": "CC(C)Oc1cccc(C(=O)NC(=S)Nc2cccc(NC(=O)c3ccccc3Cl)c2)c1", "z-score": -0.41}, {"compound": "COc1ccccc1C(=O)COC(=O)c1ccccc1OCC(=O)Nc1ccc(SC(F)F)cc1", "z-score": 1.1}, {"compound": "COC(=O)[C@H](C)NC(=O)Nc1cc(OC)ccc1OC", "z-score": -0.238}, {"compound": "Fc1ccccc1NC(=S)Nc1ccc(Br)cc1", "z-score": 0.657}, {"compound": "COc1ccc(NC(=S)NCCc2ccc(Cl)cc2)c(OC)c1", "z-score": 0.319}, {"compound": "S=c1[nH]nc(-c2ccccc2)n1/N=C/C=C/c1ccco1", "z-score": 0.28}, {"compound": "O=C(CNc1ccc(C(F)(F)F)cc1[N+](=O)[O-])OCC(=O)c1ccccc1", "z-score": -0.875}, {"compound": "Cc1cccc(NC(=O)c2cc(NC(=O)c3ccco3)ccc2Cl)n1", "z-score": -0.288}, {"compound": "CCCCN(CCCNC(=O)C1CCN(S(=O)(=O)N2CCOCC2)CC1)c1ccccc1", "z-score": -1.17}, {"compound": "Cc1cccc(N(CC(=O)Nc2ccc(F)cc2)S(C)(=O)=O)c1", "z-score": 0.171}, {"compound": "Cc1cccc(C(=O)Nc2ccccc2C(=O)OCC(=O)Nc2ccc(C#N)cc2)c1", "z-score": 2.11}, {"compound": "CCCCNC(=S)NNC(=O)c1csc(C)c1C", "z-score": 0.0325}, {"compound": "COc1ccc(/C=C2\\SC(=O)NC2=S)cc1OC", "z-score": 2.05}, {"compound": "Cc1nnc(SCC(=O)N2c3ccccc3C(C)(c3ccccc3)CC2(C)C)s1", "note": "(stereo not given)", "z-score": 0.611}, {"compound": "Cc1ccc(NC(=O)COC(=O)/C=C/c2ccco2)cc1S(=O)(=O)N(C)C", "z-score": 1.23}, {"compound": "COc1ccc(CNC(=S)Nc2ccc(OC)cc2)cc1", "z-score": 0.711}, {"compound": "Cc1ccc(NCCC(=O)c2ccc(Cl)cc2)cc1", "z-score": -0.27}, {"compound": "Cc1ccc(C(=O)CC(=O)COc2ccc(Cl)cc2)cc1", "z-score": "5.07 (active)"}, {"compound": "Cc1cc(C)n(-c2nc3nonc3nc2-n2nc(C)cc2C)n1", "z-score": 0.084}, {"compound": "Cc1ccc2cc(C3CC(c4ccco4)=NN3S(=O)(=O)c3ccccc3)c(Cl)nc2c1", "note": "(stereo not given)", "z-score": 0.136}, {"compound": "CCOC(=O)C1=C(CC)Nc2ccccc2N=C1NC(=O)c1cc(S(=O)(=O)N(C)C)ccc1Cl", "z-score": 0.243}, {"compound": "CCOC(=O)c1cccc(NC(=O)C2CCCN2S(=O)(=O)c2cccc3cccnc23)c1", "note": "(stereo not given)", "z-score": -0.226}, {"compound": "CCN(CC)S(=O)(=O)c1ccc(C(=O)Nc2nnc(C(C)C)s2)cc1", "z-score": -0.2}, {"compound": "O=C(NCCN1CCCC1)c1ccc(CS(=O)(=O)c2c(Cl)cccc2Cl)o1", "z-score": -0.063}, {"compound": "COc1ccc(CC(=O)n2c(CC#N)nc3ccccc32)cc1OC", "z-score": 0.0175}, {"compound": "Cc1ccc(-n2c(O)c(C=NCc3ccccn3)c3ccccc3c2=O)cc1", "z-score": -0.774}, {"compound": "CCN1C(=O)/C(=C/c2ccc(N3CCCC3)cc2)NC1=S", "z-score": 1.3}, {"compound": "Fc1ccc2nc(Nc3nc4cc5c(cc4s3)OCCO5)sc2c1", "z-score": -0.101}, {"compound": "Cc1ccc(-c2noc(CCC(=O)NCC3CCN(Cc4cccc(C)c4)CC3)n2)cc1", "z-score": 2.64}, {"compound": "CC(=O)c1sc(Nc2nc3ccc(F)cc3s2)nc1C", "z-score": 0.302}, {"compound": "CC(=O)Nc1ccc(NC(=S)Nc2ccccc2)cc1", "z-score": -0.0688}, {"compound": "Cn1c(SCC(=O)NC(C)(C)C)nc(O)cc1=O", "z-score": -0.0162}, {"compound": "CC1CCN(C(=O)C2CCN(S(=O)(=O)c3cccnc3)CC2)CC1", "z-score": 2.03}, {"compound": "O=C(NC1CCCC1)C(c1cccnc1)N(C(=O)c1csnn1)C1CCCC1", "note": "(stereo not given)", "z-score": -0.145}, {"compound": "CCOC(=O)C1CCc2sc(N)c(C#N)c21", "note": "(stereo not given)", "z-score": 2.38}, {"compound": "CCOC(=O)c1c(CNCCN(CC)CC)n(C)c2cc(Br)c(OC)cc12", "z-score": "3.02 (active)"}, {"compound": "COc1cc(/C=N/OCC(=O)Nc2ccc(OC(F)F)cc2)ccc1OCc1ccccc1", "z-score": -0.0267}, {"compound": "CCSc1nnc(NC(=O)C2(C)Cc3ccccc3C(=O)O2)s1", "note": "(stereo not given)", "z-score": -0.0977}, {"compound": "Oc1[nH]c2ccccc2c1N=Nc1ccccc1F", "z-score": 0.0754}, {"compound": "Cn1nnnc1SCc1nnc(-c2ccc(Cl)cc2)o1", "z-score": 2.68}, {"compound": "O=C(NC(=S)Nc1ccc2c(c1)OCO2)c1ccccc1", "z-score": "3.25 (active)"}]}]}
